# Targets with a hit are over-represented here; the source holds about 8,800 in all. About 0.5% of all pairs of compound and target were hits.
# Columns and labels:
# Assay in all cases: log2 fold change, soluble protein after heating vs DMSO (PISA); higher = thermal stabilisation; K562 lysate, 10 uM; active = over 0.2 and 3.5 SD of the protein, either way, in both replicates (recomputed)
# ibrutinib = compound: C=CC(=O)N1CCC[C@@H](n2nc(-c3ccc(Oc4ccccc4)cc3)c3c(N)ncnc32)C1 [ibrutinib]
# Method in brief: (§1)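 Quantification was by TMTpro 16plex LC-MS/MS with equalised channel sums, applied to the supernatant after 21,000xg for 90 min. Samples were crude K562 extract at 1 mg/mL protein in PBS pH 7.4 with 1 mM MgCl2, treated with 10 μM compound for 30 min, heated for 3 min across 48°C-58°C, pooled and brought to 0.5% NP-40 at 4°C. Values are log-two fold changes in thermal stability relative to solvent controls, from duplicates.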
# [1] = compound: CC(=O)c1cnc2ccc(-c3cc(Cl)c(O)c(Cl)c3)nc2c1N[C@H]1CC[C@H](CN(C)C)CC1
# Method in brief: as §1
# ralimetinib = compound: CC(C)(C)Cn1c(N)nc2ccc(-c3[nH]c(C(C)(C)C)nc3-c3ccc(F)cc3)nc21 [ralimetinib]
# Method in brief: as §1
# [2] = compound: CC(C)(O)CC(=O)NCCn1ccc2ncnc(Nc3ccc(Oc4cccc(C(F)(F)F)c4)c(Cl)c3)c21
# Method in brief: as §1
# [3] = compound: CC(C)C1=C2N=C(C=C(N2N=C1)NCC3=CC=CC=C3)NCCCCCCN
# Method in brief: as §1
# [4] = compound: CC1=C(C(CC(=O)N1)C2=CC=C(C=C2)C(F)(F)F)C(=O)NC3=C(C=C4C(=C3)C=NN4)F
# Method in brief: as §1
# [5] = compound: CC1=C(C2=C(C=C1)C(=O)C3=CC=CC=C3N2CCCN)C
# Method in brief: as §1
# [6] = compound: CC1=C(C=C(C=C1)NC(=O)C2=CC(=CC=C2)C(C)(C)C#N)NC3=CC4=C(C=C3)N=CN(C4=O)C
# Method in brief: as §1
# [7] = compound: CC1=C(C=C(C=C1)NC(=O)C2=CC(=CC=C2)N(C)C)NC(=O)C3=CC=C(C=C3)O
# Method in brief: as §1
# [8] = compound: CC1=CC=C(C=C1)SC2=C3C=C(SC3=CN=C2)C(=O)N
# Method in brief: as §1
# vemurafenib = compound: CCCS(=O)(=O)Nc1ccc(F)c(C(=O)c2c[nH]c3ncc(-c4ccc(Cl)cc4)cc23)c1F [vemurafenib]
# Method in brief: as §1
# [9] = compound: CCCS(=O)(=O)Nc1ccc(F)c(C(=O)c2c[nH]c3ncc(Cl)cc23)c1F
# Method in brief: as §1
# barasertib = compound: CCN(CCCOc1ccc2c(Nc3cc(CC(=O)Nc4cccc(F)c4)[nH]n3)ncnc2c1)CCOP(=O)(O)O [barasertib]
# Method in brief: as §1
# [10] = compound: CC[C@@H]1C(=O)N(C)c2cnc(Nc3ccc(C(=O)NC4CCN(C)CC4)cc3OC)nc2N1C1CCCC1
# Method in brief: as §1
# volasertib = compound: CC[C@@H]1C(=O)N(C)c2cnc(Nc3ccc(C(=O)N[C@H]4CC[C@H](N5CCN(CC6CC6)CC5)CC4)cc3OC)nc2N1C(C)C [volasertib]
# Method in brief: as §1
# [11] = compound: CCn1c(C(=O)N(C2CC2)C2CC2)cc2c3c(ncn3C)c(Nc3cc(C)n(C)n3)nc21
# Method in brief: as §1
# [12] = compound: CCn1cc(-c2ccnc3[nH]c(-c4cccc(CN(C)C)c4)cc23)c(-c2ccc(NC(=O)N(C)C)cc2)n1
# Method in brief: as §1
# [13] = compound: CN1CCC(CNc2ccc3ncc(-c4cccc(OC(F)(F)F)c4)n3n2)CC1
# Method in brief: as §1
# saracatinib = compound: CN1CCN(CCOc2cc(OC3CCOCC3)c3c(Nc4c(Cl)ccc5c4OCO5)ncnc3c2)CC1 [saracatinib]
# Method in brief: as §1
# sotrastaurin = compound: CN1CCN(c2nc(C3=C(c4c[nH]c5ccccc45)C(=O)NC3=O)c3ccccc3n2)CC1 [sotrastaurin]
# Method in brief: as §1
# UniProt Q92759, sequence (Q92759 whole entry, looked up): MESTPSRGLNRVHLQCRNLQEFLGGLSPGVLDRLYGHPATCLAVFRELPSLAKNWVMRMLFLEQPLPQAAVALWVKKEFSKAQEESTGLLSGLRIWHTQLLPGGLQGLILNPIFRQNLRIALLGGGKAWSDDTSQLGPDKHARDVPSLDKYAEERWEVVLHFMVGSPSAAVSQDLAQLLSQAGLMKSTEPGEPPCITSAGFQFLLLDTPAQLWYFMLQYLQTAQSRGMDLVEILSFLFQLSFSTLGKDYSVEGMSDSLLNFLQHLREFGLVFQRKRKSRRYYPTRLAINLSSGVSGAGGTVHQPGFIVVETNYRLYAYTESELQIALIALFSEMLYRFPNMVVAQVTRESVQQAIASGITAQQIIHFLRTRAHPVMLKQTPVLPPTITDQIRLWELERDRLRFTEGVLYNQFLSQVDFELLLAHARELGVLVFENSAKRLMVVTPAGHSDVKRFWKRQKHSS
# UniProt Q9H4A5, sequence (Q9H4A5 whole entry, looked up): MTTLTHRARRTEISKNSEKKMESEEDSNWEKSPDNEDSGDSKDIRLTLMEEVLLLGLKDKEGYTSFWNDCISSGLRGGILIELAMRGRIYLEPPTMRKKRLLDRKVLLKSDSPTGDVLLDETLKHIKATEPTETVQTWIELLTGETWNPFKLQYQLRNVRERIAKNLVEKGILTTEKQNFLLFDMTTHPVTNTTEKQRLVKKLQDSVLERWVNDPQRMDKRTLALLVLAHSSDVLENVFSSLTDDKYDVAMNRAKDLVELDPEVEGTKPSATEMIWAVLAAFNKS
# UniProt Q14687, sequence (Q14687 whole entry, looked up): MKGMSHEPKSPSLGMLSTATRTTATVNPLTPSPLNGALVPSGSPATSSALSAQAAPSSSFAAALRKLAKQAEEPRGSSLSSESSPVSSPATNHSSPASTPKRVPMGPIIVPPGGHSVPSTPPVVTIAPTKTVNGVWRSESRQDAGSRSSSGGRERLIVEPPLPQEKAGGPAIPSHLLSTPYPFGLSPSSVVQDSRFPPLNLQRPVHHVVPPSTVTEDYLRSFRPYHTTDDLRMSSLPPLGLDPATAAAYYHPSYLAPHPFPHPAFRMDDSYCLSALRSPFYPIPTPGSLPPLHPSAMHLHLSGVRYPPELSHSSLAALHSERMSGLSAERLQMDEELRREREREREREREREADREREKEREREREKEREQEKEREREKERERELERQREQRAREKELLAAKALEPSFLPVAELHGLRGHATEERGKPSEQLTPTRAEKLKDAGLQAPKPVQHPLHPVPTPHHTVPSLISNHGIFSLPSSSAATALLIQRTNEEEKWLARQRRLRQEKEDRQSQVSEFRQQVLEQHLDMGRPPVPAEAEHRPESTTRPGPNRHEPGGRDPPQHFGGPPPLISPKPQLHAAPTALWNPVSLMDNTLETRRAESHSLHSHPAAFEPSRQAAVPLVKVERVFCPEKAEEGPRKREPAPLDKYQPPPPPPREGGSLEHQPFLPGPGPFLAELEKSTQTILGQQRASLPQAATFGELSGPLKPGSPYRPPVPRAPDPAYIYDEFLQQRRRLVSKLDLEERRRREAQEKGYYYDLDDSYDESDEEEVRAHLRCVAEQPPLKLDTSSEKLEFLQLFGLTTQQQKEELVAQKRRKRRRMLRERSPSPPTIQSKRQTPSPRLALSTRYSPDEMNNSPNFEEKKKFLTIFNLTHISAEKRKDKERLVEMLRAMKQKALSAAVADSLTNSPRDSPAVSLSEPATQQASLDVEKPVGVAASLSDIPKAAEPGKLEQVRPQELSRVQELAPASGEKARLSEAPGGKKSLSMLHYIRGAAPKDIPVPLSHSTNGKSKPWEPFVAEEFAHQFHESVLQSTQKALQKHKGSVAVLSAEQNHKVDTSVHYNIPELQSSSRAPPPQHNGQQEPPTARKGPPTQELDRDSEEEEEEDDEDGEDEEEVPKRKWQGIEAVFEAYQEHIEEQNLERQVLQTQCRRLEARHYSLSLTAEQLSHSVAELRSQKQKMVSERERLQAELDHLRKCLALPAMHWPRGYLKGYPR
# UniProt P49448, sequence (P49448 whole entry, looked up): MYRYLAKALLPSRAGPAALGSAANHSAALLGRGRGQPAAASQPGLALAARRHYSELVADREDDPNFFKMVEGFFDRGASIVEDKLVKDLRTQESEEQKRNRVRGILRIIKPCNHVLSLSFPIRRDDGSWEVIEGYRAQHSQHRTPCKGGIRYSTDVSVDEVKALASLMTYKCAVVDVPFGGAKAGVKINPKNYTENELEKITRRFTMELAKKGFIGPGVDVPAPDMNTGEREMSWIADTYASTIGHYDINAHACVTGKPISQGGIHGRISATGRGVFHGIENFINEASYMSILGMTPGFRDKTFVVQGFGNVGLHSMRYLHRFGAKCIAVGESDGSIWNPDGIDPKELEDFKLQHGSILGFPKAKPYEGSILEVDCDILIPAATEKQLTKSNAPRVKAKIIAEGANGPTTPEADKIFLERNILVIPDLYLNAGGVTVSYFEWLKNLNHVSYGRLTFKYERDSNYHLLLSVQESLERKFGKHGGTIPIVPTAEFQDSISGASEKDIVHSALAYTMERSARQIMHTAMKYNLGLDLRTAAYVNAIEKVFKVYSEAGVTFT
# UniProt Q9NVX7, sequence (Q9NVX7 whole entry, looked up): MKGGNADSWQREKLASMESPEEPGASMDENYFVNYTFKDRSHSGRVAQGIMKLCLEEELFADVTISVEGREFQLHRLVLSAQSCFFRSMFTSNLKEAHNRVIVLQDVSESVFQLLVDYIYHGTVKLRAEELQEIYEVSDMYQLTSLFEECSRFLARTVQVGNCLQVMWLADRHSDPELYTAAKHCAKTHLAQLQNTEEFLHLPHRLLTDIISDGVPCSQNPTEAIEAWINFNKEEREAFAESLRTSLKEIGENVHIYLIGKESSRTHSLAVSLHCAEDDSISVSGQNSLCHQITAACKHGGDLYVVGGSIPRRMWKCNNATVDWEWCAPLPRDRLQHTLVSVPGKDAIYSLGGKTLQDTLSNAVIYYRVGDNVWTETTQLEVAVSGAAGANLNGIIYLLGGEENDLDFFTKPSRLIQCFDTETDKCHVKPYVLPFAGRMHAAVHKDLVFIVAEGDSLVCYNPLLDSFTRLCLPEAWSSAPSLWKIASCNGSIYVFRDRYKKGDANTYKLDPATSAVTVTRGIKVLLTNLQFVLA
# UniProt Q96AB3, sequence (Q96AB3 whole entry, looked up): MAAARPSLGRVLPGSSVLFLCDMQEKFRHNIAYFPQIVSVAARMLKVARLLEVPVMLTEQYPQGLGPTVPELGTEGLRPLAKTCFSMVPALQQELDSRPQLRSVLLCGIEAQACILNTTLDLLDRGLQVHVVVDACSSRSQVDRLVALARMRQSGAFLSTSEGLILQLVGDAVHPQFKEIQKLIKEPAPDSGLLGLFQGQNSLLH
# UniProt Q8IU81, sequence (Q8IU81 whole entry, looked up): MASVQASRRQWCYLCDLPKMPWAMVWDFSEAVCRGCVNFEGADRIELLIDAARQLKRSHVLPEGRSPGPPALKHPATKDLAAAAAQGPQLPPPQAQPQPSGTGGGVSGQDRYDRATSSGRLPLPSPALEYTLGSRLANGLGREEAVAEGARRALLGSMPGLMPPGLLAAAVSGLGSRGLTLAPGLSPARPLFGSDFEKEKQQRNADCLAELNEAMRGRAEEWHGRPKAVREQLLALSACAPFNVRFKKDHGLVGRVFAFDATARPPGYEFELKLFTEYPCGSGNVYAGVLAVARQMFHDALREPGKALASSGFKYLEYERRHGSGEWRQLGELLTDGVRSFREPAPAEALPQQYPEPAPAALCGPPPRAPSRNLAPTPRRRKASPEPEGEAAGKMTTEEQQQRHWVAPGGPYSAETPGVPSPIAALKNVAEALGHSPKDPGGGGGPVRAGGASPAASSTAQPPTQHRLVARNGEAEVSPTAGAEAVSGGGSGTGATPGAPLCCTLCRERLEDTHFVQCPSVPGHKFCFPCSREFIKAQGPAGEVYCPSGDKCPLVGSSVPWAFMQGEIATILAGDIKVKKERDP
# UniProt Q99729, sequence (Q99729 whole entry, looked up): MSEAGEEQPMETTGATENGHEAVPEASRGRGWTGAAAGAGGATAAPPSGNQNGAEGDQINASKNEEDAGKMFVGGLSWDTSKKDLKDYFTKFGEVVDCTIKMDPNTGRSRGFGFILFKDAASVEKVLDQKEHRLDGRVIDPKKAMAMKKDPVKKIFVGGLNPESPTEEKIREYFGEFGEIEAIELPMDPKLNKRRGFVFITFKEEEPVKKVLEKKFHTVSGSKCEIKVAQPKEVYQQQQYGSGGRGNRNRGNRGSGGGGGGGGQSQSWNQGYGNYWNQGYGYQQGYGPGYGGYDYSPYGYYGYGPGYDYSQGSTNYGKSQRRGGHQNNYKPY
# UniProt O15379, sequence (O15379 whole entry, looked up): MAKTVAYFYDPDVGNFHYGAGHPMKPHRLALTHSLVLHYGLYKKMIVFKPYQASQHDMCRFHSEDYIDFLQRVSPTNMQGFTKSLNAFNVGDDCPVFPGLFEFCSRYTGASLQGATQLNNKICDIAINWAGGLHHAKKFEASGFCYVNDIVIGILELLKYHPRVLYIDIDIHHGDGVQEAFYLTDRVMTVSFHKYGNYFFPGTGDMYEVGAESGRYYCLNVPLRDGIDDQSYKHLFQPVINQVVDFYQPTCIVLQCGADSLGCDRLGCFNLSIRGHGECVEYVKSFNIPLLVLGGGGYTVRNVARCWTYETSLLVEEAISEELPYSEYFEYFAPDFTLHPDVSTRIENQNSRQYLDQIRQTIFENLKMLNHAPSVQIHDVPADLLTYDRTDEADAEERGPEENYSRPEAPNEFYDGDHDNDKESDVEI
# UniProt P35914, sequence (P35914 whole entry, looked up): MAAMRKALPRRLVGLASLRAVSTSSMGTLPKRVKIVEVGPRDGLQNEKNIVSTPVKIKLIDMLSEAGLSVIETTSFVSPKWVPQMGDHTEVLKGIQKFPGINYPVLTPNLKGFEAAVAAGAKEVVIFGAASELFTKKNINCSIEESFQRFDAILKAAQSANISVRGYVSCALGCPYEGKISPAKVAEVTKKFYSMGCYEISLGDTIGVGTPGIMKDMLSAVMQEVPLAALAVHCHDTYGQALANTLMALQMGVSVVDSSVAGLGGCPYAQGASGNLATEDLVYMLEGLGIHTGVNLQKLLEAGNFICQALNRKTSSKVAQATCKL
Target,log2 fold change (ibrutinib),log2 fold change [1],log2 fold change (ralimetinib),log2 fold change [2],log2 fold change [3],log2 fold change [4],log2 fold change [5],log2 fold change [6],log2 fold change [7],log2 fold change [8],log2 fold change (vemurafenib),log2 fold change [9],log2 fold change (barasertib),log2 fold change [10],log2 fold change (volasertib),log2 fold change [11],log2 fold change [12],log2 fold change [13],log2 fold change (saracatinib),log2 fold change (sotrastaurin)
"HDLBP, A0A024R4E5",-0.034 (inactive),-0.007 (inactive),0.029 (inactive),-0.014 (inactive),-0.012 (inactive),0.007 (inactive),-0.004 (inactive),-0.009 (inactive),0.042 (inactive),0.003 (inactive),0.008 (inactive),0.024 (inactive),-0.017 (inactive),0.016 (inactive),-0.04 (inactive),0.011 (inactive),-0.018 (inactive),-0.008 (inactive),-0.002 (inactive),0.004 (inactive)
HAUS5 (UniProt O94927),0 (inactive),0.002 (inactive),0.034 (inactive),0.017 (inactive),0.027 (inactive),-0.027 (inactive),0 (inactive),0 (inactive),0.033 (inactive),0.021 (inactive),0.004 (inactive),0.048 (inactive),-0.02 (inactive),-0.038 (inactive),-0.016 (inactive),0.026 (inactive),0.01 (inactive),-0.087 (inactive),-0.008 (inactive),0.03 (inactive)
HMGCL (UniProt P35914),0.037 (inactive),0.008 (inactive),0.026 (inactive),-0.016 (inactive),-0.018 (inactive),0.001 (inactive),-0.019 (inactive),-0.009 (inactive),0.022 (inactive),-0.014 (inactive),-0.017 (inactive),0.01 (inactive),0.027 (inactive),0.037 (inactive),0.014 (inactive),0.037 (inactive),0.05 (inactive),-0.02 (inactive),-0.013 (inactive),-0.01 (inactive)
GOLPH3L (UniProt Q9H4A5),0.058 (inactive),0.005 (inactive),-0.058 (inactive),0.071 (inactive),0.009 (inactive),-0.042 (inactive),-0.01 (inactive),0.114 (inactive),-0.029 (inactive),0.006 (inactive),0.068 (inactive),0.025 (inactive),0.033 (inactive),-0.055 (inactive),-0.023 (inactive),0.048 (inactive),-0.034 (inactive),-0.08 (inactive),0.046 (inactive),-0.092 (inactive)
GTF2H4 (UniProt Q92759),0.039 (inactive),0.003 (inactive),0.058 (inactive),-0.006 (inactive),0.021 (inactive),0.054 (inactive),-0.014 (inactive),-0.015 (inactive),0.052 (inactive),0.037 (inactive),-0.047 (inactive),0.007 (inactive),0.039 (inactive),-0.099 (inactive),-0.046 (inactive),0.028 (inactive),0.063 (inactive),-0.075 (inactive),0.029 (inactive),0.034 (inactive)
ISOC2 (UniProt Q96AB3),0.017 (inactive),-0.021 (inactive),0.056 (inactive),0.024 (inactive),0.014 (inactive),-0.004 (inactive),-0.131 (inactive),0.054 (inactive),0.041 (inactive),0.035 (inactive),0.048 (inactive),0.033 (inactive),-0.12 (inactive),0.096 (inactive),0.013 (inactive),-0.043 (inactive),0.02 (inactive),-0.08 (inactive),-0.047 (inactive),0.002 (inactive)
HNRNPAB isoform 3 (UniProt Q99729),-0.029 (inactive),-0.159 (inactive),-0.037 (inactive),0.006 (inactive),-0.007 (inactive),0.055 (inactive),-0.003 (inactive),-0.01 (inactive),-0.013 (inactive),0 (inactive),0.018 (inactive),-0.001 (inactive),-0.003 (inactive),0.033 (inactive),0.019 (inactive),0.011 (inactive),-0.096 (inactive),-0.004 (inactive),0.027 (inactive),-0.013 (inactive)
HNRNPL (UniProt P14866),-0.015 (inactive),0.012 (inactive),0.047 (inactive),0.046 (inactive),0.051 (inactive),0 (inactive),0.021 (inactive),0.001 (inactive),0.058 (inactive),0.032 (inactive),0.01 (inactive),0.023 (inactive),0.021 (inactive),-0.052 (inactive),-0.047 (inactive),0.061 (inactive),-0.012 (inactive),-0.056 (inactive),0.017 (inactive),0.023 (inactive)
IRF2BP1 (UniProt Q8IU81),0.003 (inactive),0.027 (inactive),0.008 (inactive),0.02 (inactive),0.006 (inactive),-0.016 (inactive),-0.027 (inactive),0.02 (inactive),-0.001 (inactive),-0.038 (inactive),0.015 (inactive),0.023 (inactive),-0.003 (inactive),0.026 (inactive),-0.088 (inactive),0.014 (inactive),0.037 (inactive),-0.06 (inactive),0 (inactive),0.01 (inactive)
GSE1 (UniProt Q14687),0.006 (inactive),-0.021 (inactive),0.015 (inactive),-0.026 (inactive),-0.004 (inactive),-0.009 (inactive),0.008 (inactive),-0.055 (inactive),0.035 (inactive),-0.016 (inactive),-0.018 (inactive),0.035 (inactive),0.011 (inactive),-0.015 (inactive),-0.026 (inactive),0.007 (inactive),-0.074 (inactive),-0.009 (inactive),0.031 (inactive),0.049 (inactive)
GLUD2 (UniProt P49448),-0.063 (inactive),0.063 (inactive),0.02 (inactive),-0.043 (inactive),-0.012 (inactive),0.018 (inactive),-0.028 (inactive),0.061 (inactive),0.001 (inactive),0.033 (inactive),0.177 (inactive),-0.042 (inactive),-0.069 (inactive),0.02 (inactive),-0.145 (inactive),-0.031 (inactive),-0.024 (inactive),0.046 (inactive),0.007 (inactive),-0.039 (inactive)
KBTBD4 isoform 2 (UniProt Q9NVX7),0.051 (inactive),-0.026 (inactive),-0.069 (inactive),0.009 (inactive),-0.039 (inactive),-0.156 (inactive),-0.045 (inactive),0.142 (inactive),-0.014 (inactive),0.031 (inactive),0 (inactive),0.021 (inactive),0.013 (inactive),0.063 (inactive),-0.022 (inactive),0.031 (inactive),-0.04 (inactive),-0.032 (inactive),0.086 (inactive),0.032 (inactive)
HMGB2 (UniProt P26583),-0.038 (inactive),0.012 (inactive),-0.034 (inactive),0.026 (inactive),0.014 (inactive),-0.013 (inactive),-0.001 (inactive),-0.035 (inactive),0.015 (inactive),-0.004 (inactive),0.003 (inactive),0.017 (inactive),-0.019 (inactive),0.037 (inactive),0.014 (inactive),0.018 (inactive),0.283 (active),-0.273 (active),0.007 (inactive),-0.04 (inactive)
GLUL (UniProt P15104),0.031 (inactive),0.004 (inactive),0.006 (inactive),-0.002 (inactive),-0.008 (inactive),0.026 (inactive),0.023 (inactive),-0.117 (inactive),-0.011 (inactive),0.031 (inactive),-0.055 (inactive),0.012 (inactive),-0.026 (inactive),-0.028 (inactive),-0.024 (inactive),0.021 (inactive),0.326 (inactive),-0.058 (inactive),-0.004 (inactive),0.016 (inactive)
ILRUN (UniProt Q9H6K1),-0.002 (inactive),-0.011 (inactive),0.001 (inactive),-0.019 (inactive),0.007 (inactive),0.035 (inactive),-0.03 (inactive),0.009 (inactive),0.018 (inactive),0.02 (inactive),-0.012 (inactive),0.048 (inactive),0.06 (inactive),-0.001 (inactive),-0.058 (inactive),-0.059 (inactive),-0.109 (inactive),0.067 (inactive),0.024 (inactive),-0.003 (inactive)
HDAC3 (UniProt O15379),-0.004 (inactive),0 (inactive),0.043 (inactive),0.018 (inactive),-0.029 (inactive),-0.03 (inactive),0 (inactive),-0.003 (inactive),-0.082 (inactive),-0.007 (inactive),0.035 (inactive),0.026 (inactive),-0.038 (inactive),-0.023 (inactive),-0.003 (inactive),0.001 (inactive),0.023 (inactive),0.052 (inactive),-0.04 (inactive),-0.006 (inactive)

# — the supplement of paper PMC10849652
